# A selection: hits, their analogues and other compounds. The true share with any hit is near 21%.
# Pf growth 48h – Primary qHTS for delayed death inhibitors of the malarial parasite plastid, 48 hour incubation; P. falciparum luciferase growth in erythrocytes, 48 h; Potency, µM (doses to about 28.7 µM), for inactives: top-dose activity change, negative = inhibition, actives largely listed as inhibitors; 310,000 compounds, 5.9% hits; also: potency is read from the fitted curve at half-maximal effect; % is scaled to controls: 0 for no effect and ±100 for the full control effect
#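 Growth was read as firefly luciferase luminescence after a 48 h, 37 C, 5% CO2 exposure of compounds to reporter-bearing P. falciparum cultures (0.1% parasitemia, 2% hematocrit final) in Albumax-supplemented RPMI 1640.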
# NS1 function inh – qHTS Assay for Inhibitors of Influenza NS1 Protein Function | Potency, µM (doses to about 46.1 µM), without a hit: at the top dose activity, positive = more growth | 270,000 compounds, 0.4% hits; calls by dose curve; also: potency is read from the fitted curve at half-maximal effect; actives are rising curves; nearly all actives have a fitted effect of over 50% in size
#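 OD600 was taken as the measure of yeast growth restored by compound in an NS1-expressing S. cerevisiae strain. Cells had been washed out of glucose medium and diluted 1:100 into galactose -URA medium, pH 6.0.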
# Shiga inhibitor – A qHTS for Small Molecule Inhibitors of Shiga Toxin. Vero cells, Shiga toxin protein synthesis inhibition reporter. inhibition, % at 38.7 µM. 290,000 compounds, 9.2% hits; in the data active = inhibition mostly above about 28%, no sharp cut-off; inactive = mostly below about 43%; also: 0% is about no effect
# Pf growth 96h – Primary qHTS for delayed death inhibitors of the malarial parasite plastid, 96 hour incubation; P. falciparum luciferase reporter growth, 96 h; Potency, µM (doses to about 28.7 µM), inactives show at the top dose activity change, negative = inhibition, actives largely listed as inhibitors; 320,000 compounds, 6.9% hits; also: potency is read from the fitted curve at half-maximal effect; % is scaled to controls: 0 for no effect and ±100 for the full control effect
#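 Compounds incubated with erythrocytes infected by luciferase-expressing P. falciparum (2% hematocrit, 0.05% parasitemia final) for 96 hours, 37 C in 5% CO2. Growth inhibition scored as decreased luciferase luminescence.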
# SARS PLP yeast – qHTS of Yeast-based Assay for SARS-CoV PLP | S. cerevisiae expressing SARS-CoV PLpro, growth rescue | Potency, µM (top dose mostly 32.9 µM), for the others: at the top dose activity, positive = growth rescue, most hits filed as activators | 330,000 compounds, 0.19% hits; calls by dose curve; also: potency is read from the fitted curve at half-maximal effect; 0% is about no effect; nearly all actives have a fitted effect of over 55% in size
# Cycloheximide cs – Cycloheximide Counterscreen for Small Molecule Inhibitors of Shiga Toxin; cell reporter, cycloheximide protein synthesis inhibition counterscreen; max response, %; 300,000 compounds, 12% hits; AID 2314, 2010; in the data active = max response mostly above about 13%, no sharp cut-off; inactive = mostly below about 14%; also: read at 38.3 µM for the half of the compounds with a filed dose; 0% is about no effect
# * marks the source's active call; other numbers are inactive results; ? = inconclusive; nt = no result shown; [ ] = remark or other dose. Unless noted, calls follow the shape of the dose curve; as a rule, active = well fitted inhibition curve with a large enough effect; inconclusive = small, poorly fitted or top-dose-only effect, or another doubt; inactive = no such curve, though single readings can be large or run the other way.
SMILES,Pf growth 48h,NS1 function inh,Shiga inhibitor,Pf growth 96h,SARS PLP yeast,Cycloheximide cs
Cc1cc(C)c2cc(C(=O)Nc3ccc(C)c(F)c3)[nH]c2c1,11.7µM*,-4.2%,-9.9,?,-3.3%,-3.3
Cc1ccc(OCCC(=O)OCC(=O)Nc2ccc(F)cc2)cc1,8.3%,nt,nt,38.2%,-3.9%,nt
O=C(Nc1ccc(Cl)cn1)c1cccnc1,44.1%,-3.0%,2.6,nt,-2.8%,14.5*
C=CCNC(=O)c1onc(CSc2ccc(F)cc2)c1C(=O)NCC=C,?,nt,nt,-60.1%,2.6%,nt
CCOc1ccc2c(c1)c(N=Nc1cccc(C(=O)O)c1)c(O)n2C,94.9%,6.0%,62.4*,?,0.7%,57.7*
Cc1ccc(Cl)c2sc(NC(=O)C3=COCCO3)nc12,64.6%,-29.8%,73.6*,119.3%,-5.3%,27.0*
COc1cccc(Nc2c3c(nc4c(-c5ccccc5)c(C)nn24)CCC3)c1,?,22.5%,4.3,11.7µM*,-25.2%,-5.3
O=C1CCC(/C=C/c2ccccc2)=NN1,16.8%,nt,16.9,24.0%,-3.5%,17.2*
Cc1cc(-c2ccc(C(C)C)c(S(=O)(=O)Nc3ccccn3)c2)on1,63.8%,-4.6%,23.7*,15.3%,4.8%,29.2*
CC1(C)Cc2nc3sc4c(=O)n(CC(=O)NCc5ccco5)cnc4c3cc2CO1,46.1%,3.4%,68.6*,-0.4%,1.5%,25.8*
Cc1ccc(C(=O)N2CCN(C34CC5CC(CC(C5)C3)C4)CC2)o1,19.6%,1.6%,-7.2,?,-9.2%,-3.2
Cc1cc(NC(=O)c2ccccc2)sc1C,35.2%,-116.5%,55.7*,-19.1%,nt,33.2*
CC(C)(C)c1cc(/C=C(\C#N)C(N)=S)cc(C(C)(C)C)c1O,nt,-49.3%,nt,nt,nt,nt
COc1ccc(-c2cc(C(=O)NCc3ccco3)c3ccccc3n2)cc1,?,-14.1%,27.5,3.29µM*,-5.3%,14.3*
CC1(C)N=C(N)NC(Nc2ccccc2Cl)=N1,-33.8%,nt,5.9,31.0%,nt,8.3
O=C(Nc1cccc(Cl)c1N1CCCC1)c1cccc(-c2cc3ccccc3oc2=O)c1,?,10.7%,39.1,54.8%,2.8%,25.5*
CC(C)C(=O)Nc1nc2cc3c(cc2s1)OCO3,106.8%,0.8%,76.8*,95.9%,-9.7%,26.1*
COc1ccc(CC(=O)OCC(=O)Nc2cccc(C(C)=O)c2)cc1OC,38.9%,nt,nt,23.8%,-5.6%,nt
Cn1nc(-c2ccccn2)nc2c(=O)n(C)c(=O)nc1-2,2.94µM*,-32.3%,24.6,2.94µM*,-1.1%,8.0
CCN(CC)CC(C)(C)COC(=O)c1oc2ccccc2c1C,4.2%,-4.9%,43.5*,32.8%,-0.8%,15.9
COc1ccc(CNC(=O)C2Cc3cc(S(=O)(=O)N4CCCC4)ccc3N2C(C)=O)c(OC)c1 (configuration not stated),-0.8%,8.9%,-10.3,41.5%,3.8%,1.2
Cn1nccc1C(=O)NC1CC(C)(C)Cc2c1cnn2-c1ccc(F)cc1 (configuration not stated),-6.5%,-12.2%,27.7,77.3%,?,-0.4
Cc1cc(C)nc(NCCCc2ccccc2)n1,-27.4%,-10.5%,7.2,13.1µM*,5.0%,-1.1
CN(CCOc1cccc(C(F)(F)F)c1)Cc1ccccc1,25.2%,-9.8%,-4.7,?,0.6%,-1.8
Cn1c(CCNC(=O)c2cccs2)nnc1SCC(=O)Nc1nc(-c2ccccc2)cs1,7.38µM*,-6.9%,8.0,14.4%,-5.0%,6.1
SMILES,Pf growth 48h,NS1 function inh,Shiga inhibitor,Pf growth 96h,SARS PLP yeast,Cycloheximide cs
C/[N+]([O-])=C\C1C(=O)CC(C)(C)CC1=O,-5.8%,nt,-18.6,-1.2%,-0.6%,-1.0
O=C(CN1CCCC1)Nc1ccc(-c2nc3cc(NC(=O)CN4CCCC4)ccc3o2)cc1,2.33µM*,-5.9%[9.22 µM],72.8*,?,3.8%,33.3*
CC(=O)c1cn(-c2ccc(Cl)cc2)c(=O)n(Cc2ccc(F)cc2)c1=O,?,-0.4%,-13.7,?,-0.7%,-1.6
CC(NC(=O)C(C)N1CCN(S(=O)(=O)c2ccccc2)CC1)c1ccccc1 (configuration not stated),-32.2%,nt,nt,?,-15.6%,nt
CN1CCN(/C(=N\O)c2nonc2N)CC1,14.5%,?,22.3,14.7µM*,3.4%,16.7
CNC(=O)COC(=O)C1CCN(S(=O)(=O)c2ccc3c(c2)OCCO3)CC1,-6.6%,nt,nt,-24.4%,2.7%,nt
Cc1ccc(-n2ncc3c(=O)n(CC#N)cnc32)cc1C,50.8%,-0.9%,39.9,?,-4.3%,65.2*
CCCC[C@@H]1CCCO[C@@](C(=O)NCc2ccccc2)(C(F)(F)F)C1,nt,nt,-1.0,nt,nt,3.9
Cc1[nH]n(-c2ccccc2)c(=O)c1/C=N/N(C)c1ccccc1,?,-20.3%,45.5*,?,-0.3%,6.7
CC(=O)N1c2ccc(S(=O)(=O)NCc3ccccc3Cl)cc2CC1C (configuration not stated),-0.4%,1.0%,-11.6,-2.1%,?,-1.0
COc1cccc(/C=N/NC(=O)c2cnn(-c3ccccc3)c2N)c1,74.7%,0.5%,71.7*,88.6%,0.7%,45.9*
O=C(Nc1ccc(N2CCCC2)cc1)c1cc(Cl)ccc1Cl,29.7%,1.8%,nt,?,0.9%,13.2*
COc1ccc(CCNC(=O)c2cc3c(C)nccc3[nH]c2=O)cc1OC,?,nt,-9.5,?,1.6%,12.0
Cc1cccc(N2C(=N)SCC2=O)c1C,3.7%,-0.9%,-4.6,99.2%,5.6%,-1.9
CC[C@H](C)C(N)c1cn(C(CCCN=C(N)N)C(=O)N2CCNCC2)nn1 (some centres not stated),30.3%,nt,nt,0.0%,-1.9%,nt
O=C(Cn1ccc2cc(S(=O)(=O)N3CCCC3)ccc21)NCc1ccco1,15.1%,-9.9%,2.9,?,1.6%,-1.1

# Compound activity: PubChem BioAssay, National Center for Advancing Translational Sciences (NCATS)
